PubChem BioAssay (NCI)
This is part of a sample that, as a whole, favours compounds with a hit. Of some 83,000 tested, about 20% had one in any assay.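 In brief: 96-well plates, 48 h treatment, single concentration, percent growth endpoint.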 Activity calls are given as the source filed them. How the source made its calls: active means growth percent below 10; inactive means the rest.

Assays:
Assay in all cases: NCI-60 one-dose screen, 48 h (100 = growth as untreated, 0 = no growth, -100 = all killed)
Settings in all cases: 10 µM unless noted
SR leukemia = system: SR leukemia
RPMI-8226 leukemia = system: RPMI-8226 leukemia
OVCAR-8 ovarian = system: OVCAR-8 ovarian
OVCAR-5 ovarian = system: OVCAR-5 ovarian
OVCAR-4 ovarian = system: OVCAR-4 ovarian
SK-OV-3 ovarian = system: SK-OV-3 ovarian
IGROV1 ovarian = system: IGROV1 ovarian
OVCAR-3 ovarian = system: OVCAR-3 ovarian
HS 578T breast = system: HS 578T breast
NCI/ADR-RES ovarian = system: NCI/ADR-RES ovarian

Measured: growth

O=C(C[C@@H](C(=O)NCc1cccc(C(F)(F)F)c1)N1C(=O)[C@@H](N2C(=O)OC[C@@H]2c2ccccc2)[C@H]1/C=C/c1ccccc1)NC1CCN(Cc2ccccc2)CC1
inactive: OVCAR-8 ovarian 83.7% | OVCAR-5 ovarian 104% | OVCAR-4 ovarian 66.1% | SK-OV-3 ovarian 81.1% | IGROV1 ovarian 75% | OVCAR-3 ovarian 65.6% | HS 578T breast 73.3% | NCI/ADR-RES ovarian 69.8%
active: SR leukemia -23.3% | RPMI-8226 leukemia -13.7%

NCc1cn2cc(Cl)sc2n1
inactive: SR leukemia 102% | RPMI-8226 leukemia 106% | OVCAR-8 ovarian 105% | OVCAR-5 ovarian 98% | OVCAR-4 ovarian 100% | SK-OV-3 ovarian 103% | IGROV1 ovarian 109% | OVCAR-3 ovarian 114% | HS 578T breast 113% | NCI/ADR-RES ovarian 111%

COC(/C=C/c1ccc([N+](=O)[O-])cc1)OC
inactive: SR leukemia 31.6% | RPMI-8226 leukemia 70% | OVCAR-8 ovarian 84.4% | OVCAR-5 ovarian 99.8% | OVCAR-4 ovarian 96.6% | SK-OV-3 ovarian 110% | IGROV1 ovarian 89% | OVCAR-3 ovarian 120% | HS 578T breast 122% | NCI/ADR-RES ovarian 96%

CN1/C(=C\C=C\C2=[N+](C)c3ccccc3C2(C)C)C(C)(C)c2ccccc21
active: SR leukemia -32.8% | RPMI-8226 leukemia -8.69% | OVCAR-8 ovarian 1.34% | SK-OV-3 ovarian -2.66% | IGROV1 ovarian 2.4% | OVCAR-3 ovarian 2.1%
inactive: OVCAR-5 ovarian 20.9% | OVCAR-4 ovarian 10.5% | HS 578T breast 23.4% | NCI/ADR-RES ovarian 14.3%

CCCCCCCCCCCCCCCC[N+]1(CC)CCCC1
inactive: NCI/ADR-RES ovarian 85.8%
active: SR leukemia -39.9% | RPMI-8226 leukemia -54.7% | OVCAR-8 ovarian -42.5% | OVCAR-5 ovarian 0.586% | OVCAR-4 ovarian -4.99% | SK-OV-3 ovarian -25.1% | IGROV1 ovarian -76% | OVCAR-3 ovarian -52.5% | HS 578T breast -8.22%

Cc1ccc(SCN2CCN(c3cccc(Cl)c3)CC2)cc1
inactive: SR leukemia 91.7% | RPMI-8226 leukemia 164% | OVCAR-8 ovarian 110% | OVCAR-5 ovarian 112% | OVCAR-4 ovarian 108% | SK-OV-3 ovarian 111% | IGROV1 ovarian 80.4% | OVCAR-3 ovarian 106% | HS 578T breast 111% | NCI/ADR-RES ovarian 98.9%

Cc1cc(Nc2nc(-c3cccnc3)nc3ccccc23)n[nH]1
inactive: SR leukemia 15.5% | RPMI-8226 leukemia 98.8% | OVCAR-8 ovarian 80.6% | OVCAR-5 ovarian 65.9% | OVCAR-4 ovarian 60.8% | SK-OV-3 ovarian 21.9% | IGROV1 ovarian 28.9% | OVCAR-3 ovarian 59% | NCI/ADR-RES ovarian 69.3%
active: HS 578T breast 5.1%

CCCCCN(CCCCC)CCC[C@@H](C)[C@H]1CC[C@H]2[C@@H]3[C@H](OCCCN)C[C@@H]4C[C@H](OCCCN)CC[C@]4(C)[C@H]3C[C@H](OCCCN)[C@]12C
inactive: SR leukemia 19.2% | OVCAR-8 ovarian 55.3% | OVCAR-5 ovarian 66.2% | OVCAR-4 ovarian 85.2% | SK-OV-3 ovarian 93.2% | IGROV1 ovarian 29.6% | OVCAR-3 ovarian 107% | HS 578T breast 66.9% | NCI/ADR-RES ovarian 76%
active: RPMI-8226 leukemia -17.7%

COc1ccc(C(=O)c2sc3nc4c(c(C(F)(F)F)c3c2N)CN(C(C)=O)CC4)cc1OC
inactive: SR leukemia 79.4% | RPMI-8226 leukemia 57.1% | OVCAR-8 ovarian 80.9% | OVCAR-5 ovarian 89.3% | OVCAR-4 ovarian 85.8% | SK-OV-3 ovarian 87.2% | IGROV1 ovarian 98.2% | OVCAR-3 ovarian 95.9% | HS 578T breast 81.6% | NCI/ADR-RES ovarian 84.7%

CSc1nc2sc3c(c2c(=O)n1-c1ccc(C(C)C)cc1)CCC(=O)C3
inactive: OVCAR-4 ovarian 14.5% | SK-OV-3 ovarian 35.6%
active: SR leukemia -11.7% | RPMI-8226 leukemia -29.9% | OVCAR-8 ovarian 4.63% | OVCAR-5 ovarian 6.13% | IGROV1 ovarian -6.1% | OVCAR-3 ovarian -27.4% | HS 578T breast 2.67% | NCI/ADR-RES ovarian -11.1%

O=C1Nc2ccccc2/C1=C/C(=N/c1nnc(-c2ccc(Cl)cc2)s1)c1ccccc1
active: SR leukemia -27.6% | RPMI-8226 leukemia -14.4% | OVCAR-3 ovarian -70.1%
inactive: OVCAR-8 ovarian 10.4% | OVCAR-5 ovarian 72.6% | OVCAR-4 ovarian 57.3% | SK-OV-3 ovarian 75.9% | IGROV1 ovarian 21% | HS 578T breast 80.1% | NCI/ADR-RES ovarian 41%

Cc1ccc(-c2nc(/C=N/Nc3cc(C)nc4ccc(Br)cc34)c(C)o2)cc1
active: SR leukemia 2.27% | RPMI-8226 leukemia -38.5% | OVCAR-8 ovarian -63.5% | OVCAR-5 ovarian -68.7% | OVCAR-4 ovarian -94.3% | IGROV1 ovarian -77.3% | OVCAR-3 ovarian -94.8% | NCI/ADR-RES ovarian -69.9%
inactive: SK-OV-3 ovarian 105% | HS 578T breast 102%

Cn1c2ccccc2c2c3c(c4c5ccccc5n(CCCCCC#N)c4c21)C(=O)N(O)C3=O
active: SR leukemia 1.39% | RPMI-8226 leukemia 0.134% | OVCAR-3 ovarian 6.92%
inactive: OVCAR-8 ovarian 27.5% | OVCAR-5 ovarian 12.8% | OVCAR-4 ovarian 28.4% | SK-OV-3 ovarian 37.1% | IGROV1 ovarian 27.6% | HS 578T breast 13% | NCI/ADR-RES ovarian 12.2%

O=[N+]([O-])c1cccc(C2CC(c3ccccc3)=Nc3ccccc3S2)c1 (stereo not given)
active: SR leukemia -40.3%
inactive: RPMI-8226 leukemia 16.1% | OVCAR-8 ovarian 61.9% | OVCAR-5 ovarian 109% | OVCAR-4 ovarian 81.7% | SK-OV-3 ovarian 97.7% | IGROV1 ovarian 91.8% | OVCAR-3 ovarian 88% | HS 578T breast 95.9% | NCI/ADR-RES ovarian 98.3%

CCOC(=O)C(Cc1cc(I)c(O)c(I)c1)NC(=O)c1ccccc1 (stereo not given)
inactive: SR leukemia 88.9% | RPMI-8226 leukemia 89.5% | OVCAR-8 ovarian 97.7% | OVCAR-5 ovarian 96.1% | OVCAR-4 ovarian 108% | SK-OV-3 ovarian 94.1% | IGROV1 ovarian 99% | OVCAR-3 ovarian 108% | HS 578T breast 87% | NCI/ADR-RES ovarian 106%

COc1ccc(S(=O)(=O)NCCNc2nccc(-c3c(-c4cccc(N)c4)nc4sccn34)n2)cc1
inactive: SR leukemia 107% | RPMI-8226 leukemia 96% | OVCAR-8 ovarian 98.2% | OVCAR-5 ovarian 121% | OVCAR-4 ovarian 82.4% | SK-OV-3 ovarian 108% | IGROV1 ovarian 98% | OVCAR-3 ovarian 100% | HS 578T breast 97.9% | NCI/ADR-RES ovarian 101%

O=C(O)c1cccc2c1-c1ccccc1C2=O
inactive: SR leukemia 94.2% | RPMI-8226 leukemia 124% | OVCAR-8 ovarian 103% | OVCAR-5 ovarian 92.2% | OVCAR-4 ovarian 105% | SK-OV-3 ovarian 103% | IGROV1 ovarian 85% | OVCAR-3 ovarian 102% | HS 578T breast 97.7% | NCI/ADR-RES ovarian 100%

CC/C=C\C[C@H](O)C/C=C1/C(=O)C=C[C@@H]1C/C=C\CCCC(=O)NC
inactive: OVCAR-8 ovarian 11.1% | OVCAR-5 ovarian 20.2% | OVCAR-4 ovarian 44.4% | SK-OV-3 ovarian 11.4% | HS 578T breast 47.7%
active: SR leukemia -27% | RPMI-8226 leukemia -3.18% | IGROV1 ovarian 7.71% | OVCAR-3 ovarian 4.67% | NCI/ADR-RES ovarian 6.92%

CC(=O)OC1Oc2cc(C)c(C)cc2-c2oc(=O)c(-c3cc4ccc(N(C)C)cc4oc3=O)cc21 (stereo not given)
inactive: RPMI-8226 leukemia 29.4% | OVCAR-8 ovarian 75.9% | OVCAR-5 ovarian 86.4% | OVCAR-4 ovarian 89.8% | SK-OV-3 ovarian 78.2% | IGROV1 ovarian 93.2% | OVCAR-3 ovarian 94.1% | HS 578T breast 112% | NCI/ADR-RES ovarian 64.7%
active: SR leukemia -41.6%

N#Cc1c(N)nc(N)nc1Nc1ccc(Br)cc1
inactive: SR leukemia 102% | RPMI-8226 leukemia 97% | OVCAR-8 ovarian 101% | OVCAR-5 ovarian 115% | OVCAR-4 ovarian 94.5% | SK-OV-3 ovarian 108% | IGROV1 ovarian 47% | OVCAR-3 ovarian 97.6% | HS 578T breast 70.1% | NCI/ADR-RES ovarian 104%

COc1ccc(-c2cc(/C=C3\C(=O)Nc4ccc(Cl)cc43)[nH]n2)cc1
inactive: SR leukemia 10.6% | RPMI-8226 leukemia 61.6% | OVCAR-8 ovarian 67.5% | OVCAR-5 ovarian 92.5% | OVCAR-4 ovarian 101% | SK-OV-3 ovarian 60% | IGROV1 ovarian 17.7% | OVCAR-3 ovarian 31.6% | HS 578T breast 68.6% | NCI/ADR-RES ovarian 34.2%

C/C=C/C(N)=O
inactive: SR leukemia 92% | RPMI-8226 leukemia 109% | OVCAR-8 ovarian 106% | OVCAR-5 ovarian 100% | OVCAR-4 ovarian 107% | SK-OV-3 ovarian 110% | IGROV1 ovarian 106% | OVCAR-3 ovarian 99% | HS 578T breast 99.9% | NCI/ADR-RES ovarian 106%

Nc1nc2c(c3ncccc13)C(c1ccc(Cl)c(Cl)c1)Cc1ncccc1-2 (stereo not given)
inactive: RPMI-8226 leukemia 15.8% | OVCAR-8 ovarian 34.2% | OVCAR-5 ovarian 81.3% | OVCAR-4 ovarian 67.6% | SK-OV-3 ovarian 19.7% | IGROV1 ovarian 50.8% | HS 578T breast 31.5%
active: SR leukemia 0.136% | OVCAR-3 ovarian -8.92% | NCI/ADR-RES ovarian 4%

CC/C(Cc1ccccc1)=C(\c1ccc(OCCN2CCCC2)cc1)c1ccc(OC(C)=O)cc1
inactive: SR leukemia 14.3% | RPMI-8226 leukemia 60.2% | OVCAR-8 ovarian 97.8% | OVCAR-5 ovarian 92.6% | OVCAR-4 ovarian 79% | SK-OV-3 ovarian 107% | IGROV1 ovarian 78% | OVCAR-3 ovarian 89.6% | HS 578T breast 85.5% | NCI/ADR-RES ovarian 75.5%

CCN(CC)CCCC(C)N/C(=C1\C(=O)NC(=O)\C1=C(/NC(C)CCCN(CC)CC)c1cccc(OC)c1)c1cccc(OC)c1 (stereo not given)
active: SR leukemia -25.1% | RPMI-8226 leukemia -35.7% | OVCAR-8 ovarian 5.58% | OVCAR-5 ovarian 1.93% | OVCAR-4 ovarian -23.3% | IGROV1 ovarian -18.5% | OVCAR-3 ovarian -11.3% | NCI/ADR-RES ovarian 2.36%
inactive: SK-OV-3 ovarian 11.8% | HS 578T breast 38.4%

CCCCN(CCCC)Cc1c(C)[nH]c2cc(OC)ccc2c1=O
inactive: SR leukemia 92.8% | RPMI-8226 leukemia 99.7% | OVCAR-8 ovarian 91.9% | OVCAR-5 ovarian 119% | OVCAR-4 ovarian 106% | SK-OV-3 ovarian 92.2% | IGROV1 ovarian 113% | OVCAR-3 ovarian 96.6% | HS 578T breast 103% | NCI/ADR-RES ovarian 104%

COc1cc(OC)c(/C=C/C(=O)c2c(OC)cc(OC)cc2OC)c(OC)c1
inactive: OVCAR-8 ovarian 17.6% | OVCAR-5 ovarian 29.1% | OVCAR-4 ovarian 47.6% | SK-OV-3 ovarian 24.7% | IGROV1 ovarian 30.1% | HS 578T breast 52.6% | NCI/ADR-RES ovarian 12.3%
active: SR leukemia -11.9% | RPMI-8226 leukemia -6.66% | OVCAR-3 ovarian 6.92%
